D1 antagonist – human D1 dopamine receptor antagonism; activity change, negative = inhibition, % at 10 µM; HEK293 TREx D1 cells, calcium flux, dopamine EC80; hits give low values; 360,000 tested, 3.2% active; in the data active means activity change below about -30%
Target sequence (P21728 whole entry, looked up): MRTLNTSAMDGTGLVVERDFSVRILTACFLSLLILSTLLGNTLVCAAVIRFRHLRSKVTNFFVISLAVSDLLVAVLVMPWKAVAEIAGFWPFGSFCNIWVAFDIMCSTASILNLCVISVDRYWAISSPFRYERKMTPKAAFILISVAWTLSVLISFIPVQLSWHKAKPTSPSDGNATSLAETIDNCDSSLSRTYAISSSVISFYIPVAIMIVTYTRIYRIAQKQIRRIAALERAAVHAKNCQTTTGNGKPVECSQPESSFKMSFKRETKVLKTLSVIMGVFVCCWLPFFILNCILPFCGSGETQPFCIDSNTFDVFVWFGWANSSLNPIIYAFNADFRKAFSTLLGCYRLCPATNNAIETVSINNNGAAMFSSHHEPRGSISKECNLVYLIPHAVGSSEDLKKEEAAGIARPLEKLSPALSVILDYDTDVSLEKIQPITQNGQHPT
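Tetracycline-induced HEK293 T-REx cells with force-coupled D1 receptor were loaded with a no-wash calcium dye. Compound was added after a 10 s baseline and read kinetically for 180 s; EC80 dopamine was then added and calcium flux followed another 180 s.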
D1 potentiator – enhances dopamine response at the human D1 receptor; HEK293 TREx D1 cells, calcium flux, dopamine EC20 potentiation; potentiation, % at 10 µM; 360,000 tested, 0.036% active; P21728; AID 504651; in the data active means potentiation above about 30%
TRHR enhancer – TRH receptor (human) allosteric enhancement. AID 493056. 360,000 tested, 0.66% active. P34981. TRHR cells, fluo-8 calcium fluorescence, EC20 TRH enhancement. enhancement, % at 2 µM; in the data active means enhancement above about 30%
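Enhancer read-out: after compound pinning and an initial kinetic agonist-mode read, an EC20 of TRH (10 nM final) was injected and fluo-8 calcium signal (Ex 480/Em 530) followed at 1 s/cycle for 100 cycles in TRHR-expressing cells.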
TRHR ag – TRH receptor (human) agonism. P34981. TRHR cells, calcium flux fluo-8, FDSS agonist mode. activation, % at 2 µM. 360,000 tested, 0.18% active
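Agonist-mode FDSS calcium read (Ex 480/Em 530, 1 s cycles) in 1536-well TRHR cells with fluo-8 dye, after 10-cycle baseline and 23 nL compound addition; TRH at EC20 (10 nM final) added afterwards for the enhancer phase.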
D1 agonist – human D1 receptor agonism; 360,000 tested, 1% active; AID 504660; P21728; HEK293 T-REx D1 cells, calcium flux, agonist mode; activation, % at 2 µM
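Agonism was scored from calcium flux recorded over 180 s (1 read/s) after pintool compound addition, following a 10-cycle baseline. Cells were inducible force-coupled HEK293 TREx D1, plated overnight at 30 C and loaded with no-wash calcium dye.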
Numbers stand for hits; i = inactive; nt = not tested or not shown; ! = not confirmed by another sample. This is a sample that favours compounds with a hit; in the whole collection about 4.6% have one here. Unless noted, no stated cut-off is given here; in the data, active means activation above about 30%; inactive means the rest.

SMILES | D1 antagonist | D1 potentiator | TRHR enhancer | TRHR ag | D1 agonist
CCCC(=O)C1=C(N2CCCC2)CC(C)(C)C(C(=O)OC)C1=O (stereo unspecified) | i | i | i | i | i
COc1ccc(C(=O)OCC(=O)Nc2ccc(Cl)c(C(F)(F)F)c2)c(OC)c1OC | i | i | i | i | i
CC(CN1CCNCC1)(NS(=O)(=O)c1ccccc1)c1ccccc1 (stereo unspecified) | -35 | i | i | i | i
CC(=Nc1ccccc1O)c1sc2ccccc2c1O | i | i | i | i | 48.5
Clc1ccc(OCCSCc2nc3ccccc3[nH]2)cc1 | -49 | i | i | i | i
COc1ccc(NC(=O)c2cccc(S(=O)(=O)N3CCc4ccccc43)c2)cn1 | -31 | i | i | i | i
O=C(Nc1ccccc1)C1CC(=O)n2ncnc2N1 (stereo unspecified) | i | i | i | i | i
CC(=O)Nc1cccc(NC(=O)C(=O)NCCc2csc3nc(-c4ccccc4F)nn23)c1 | i | i | i | i | i
COc1ccc2oc(=O)c(-c3nc(-c4cc(OC)c(OC)c(OC)c4)no3)cc2c1 | i | i | 31 | i | i
COc1cc(NC(=O)Cn2cnc3c2c(=O)n(C)c(=O)n3C)c(OC)cc1Cl | i | i | i | i | i
Cn1nc(OCC(N)=O)ccc1=O | -50.9 | i | i | i | i
CN1CCc2c(sc3c2C(=O)NC(c2ccc(OC(=O)c4ccc(C(C)(C)C)cc4)cc2)N3)C1 (stereo unspecified) | i | i | i | 121 | 263
Nc1ccc2nc(CCc3ccccc3)[nH]c2c1 | i | i | i | i | i
O=S(=O)(c1ccc2c(c1)OCCO2)N1CCN(S(=O)(=O)c2cc(F)c(F)cc2F)CC1 | i | i | i | i | i
CC(C)NC(=O)C1CCC(Cn2c(=O)c3sccc3n(CC(=O)NCc3ccccc3)c2=O)CC1 (stereo unspecified) | i | i | i | i | i
COC(=O)c1ccc(N)c(CS(=O)(=O)c2ccc(Cl)cc2)c1 | i | i | i | i | i
O=C(Nc1cccc(C(F)(F)F)c1)Nc1cccs1 | -44 | i | i | i | i
Cc1ccc(C(=O)/C=C/c2ccc(-c3ccc(C)cc3)o2)cc1 | i | i | i | i | i
COc1ccc(CNc2ncc(-c3ccccc3)n2C)c2ccccc12 | i | i | i | i | i
Cc1ccc(/C=C2\SC(N3CCCC3)=NC2=O)cc1 | i | i | i | i | i
Cc1ccc(-c2nnc(COC(=O)c3cc(=O)[nH]c4ccccc34)o2)cc1 | -85 | i | i | i | i
CCCCOc1ccc(/C(O)=C2/C(=O)C(=O)N(Cc3cccnc3)C2c2ccncc2)c(C)c1 (stereo unspecified) | -56 | i | i | i | i
CC1CCN(CCCNS(=O)(=O)c2cc(Br)cc3c2N(C(=O)C2CC2)CC3)CC1 | i | i | 33 | i | i
CCOC(=O)c1cc2c(n(-c3ccc(Cl)cc3)c1=O)CCCC2=O | -30 | i | i | i | i
COCCNC(=O)C1CC2Cn3c(nc4cc(C)c(C)cc43)C2N1C (stereo unspecified) | -78 | i | i | i | i
SMILES | D1 antagonist | D1 potentiator | TRHR enhancer | TRHR ag | D1 agonist
Cn1cc(-c2cc3n(n2)CCC(=O)N3CCCC(=O)NCc2ccc(Cl)cc2)c2ccccc21 | i | i | i | i | i
Cc1ccccc1-c1noc(-c2ccc(NCc3ccco3)c([N+](=O)[O-])c2)n1 | i | i | i | i | i
CCc1ccccc1N(CC(=O)OC)S(C)(=O)=O | i | i | i | i | i
COc1ccc2c3n(nc2c1)CCN=C3c1cc(Cl)c(N)c(Cl)c1 | -35.5 | i | i | i | i
CCCCOc1ccc(C(=O)NCCS(=O)(=O)N2CCN(c3ccccc3OC)CC2)cc1 | -65 | i | i | i | i
CCOC(=O)c1cccc(NC(=O)c2cc3sccc3n2Cc2ccc(Cl)cc2)c1 | i | i | i | i | i
CC(C)=CC(=O)Nc1ccc(S(=O)(=O)Nc2ccccn2)cc1 | i | i | 36.8 | i | i
O=C(N/N=C/c1cccnc1)c1ccc2c(c1)OCO2 | -35 | i | i | i | i
Cc1ccc(C(=O)NCC(=O)OCc2cc(=O)n3nc(C4CCCCC4)sc3n2)cc1 | -45 | i | i | i | i
O=C(Nc1cccc([N+](=O)[O-])c1)c1ccc(-c2ccccc2)cc1 | -59 | i | i | i | i
COC(=O)c1cnn2c1C(=O)N(Cc1cccs1)CC2 | i | i | 34 | i | i
CCc1cccc(NC(=O)Cn2c(C(=O)OC)cc3occc32)c1 | i | i | 36 | i | i
Cn1c(C(=O)NCc2ccc(Cl)cc2)cc2c(=O)n(C)c3ccccc3c21 | i | i | i | i | i
COC(=O)CSc1nc2ccc(C)cc2[nH]1 | -36 | i | i | i | i
Cc1ccc(S(=O)(=O)c2nnn3c2nc(NCc2cccs2)c2sccc23)cc1C | -59 | i | i | i | i
COc1ccc(CNCc2ccc3ccccc3c2)c(OC)c1 | i | i | i | i | 34
Cc1ccc(C(=O)NC(=S)NNC(=O)COc2ccccc2C)cc1 | i | i | i | i | 31
COc1cc(C(=O)N(CCc2ccccc2)C2=CC3CCC(C2)N3C)cc(OC)c1OC (stereo unspecified) | i | i | i | i | i
C=C1CC[C@@H]2[C@](C)(CO)[C@H](O)CC[C@@]2(C)[C@@H]1/C=C/C1=CCOC1=O | i | i | i | i | i
O=C(NCc1ccco1)c1ccc2c(c1)N(Cc1ccccc1F)C(=O)c1ccccc1S2(=O)=O | i | i | i | i | i
O=C(O)C1CCCCC1C(=O)OCCCCOC(=O)C1CCCCC1C(=O)O (stereo unspecified) | -30.9 | i | i | i | i
COc1cc(OC)cc(-c2c(-c3cccs3)c3cc(Br)ccc3n2C)c1 | nt | i | i | i | i
CCOC(=O)c1ccccc1NC(=O)CN1C(=O)CC(c2ccccc2)Sc2ccccc21 (stereo unspecified) | i | i | i | i | i
Cc1cc(C(=O)N2CCCC(C(=O)c3cccc4ccccc34)C2)nc(C)n1 (stereo unspecified) | -61.1 | i | i | i | i
CCOc1cc2sc(N3CCC(C(=O)Nc4ccc(C)cc4)CC3)nc2cc1Br | -57.8 | i | i | i | i
SMILES | D1 antagonist | D1 potentiator | TRHR enhancer | TRHR ag | D1 agonist
Cc1cccc(NC(=O)NC2CCCc3ccccc32)c1 (stereo unspecified) | -44 | i | i | i | i
Cc1ccc(OCc2cc(C(=O)NCc3cn4ccccc4n3)no2)cc1C | i | i | i | i | i
Cc1cc2nc3c(=O)n(CCc4ccccc4)c(=O)[nH]c3nc2cc1N | i | i | i | 142 | 352
COC(=O)N/N=C/c1cc(Br)ccc1O | i | i | i | i | i
CCc1cccc(NC(=O)c2c(C)oc3nc(C)nc(N4CCCC4)c23)c1 | i | i | i | i | i
CCC(C)NCCOc1ccc(C(C)(C)c2ccccc2)cc1 (stereo unspecified) | i | i | i | i | 72

Assay outcomes from PubChem.
